# Experimental data taken from the supplement of paper PMC10037445.
# Whole data set: some 2,900 compounds, median “NF-kB SEAP reporter activity, fold change vs agonist alone” near 0.99, cut for the highest 2% near 2.6. The entries come from a sample that favours the highest values as a whole.
# How the values were obtained:
# RAW-Dual [1] = assay: NF-kB SEAP reporter activity, fold change vs agonist alone; higher = enhanced NF-kB activity; details: library stock concentration (final ~1000-fold dilution): 10 mM
# Outline: (§1)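 After 50 nL of library stock was delivered by pin tool to RAW-Dual macrophages (50,000 cells/well, DMEM, 384-well plates), a PRR agonist was added 1 h later and the plates were kept at 37 °C, 5% CO2. Twenty hours later, IRF was read from supernatant by QuantiLuc luminescence and NF-κB by QuantiBlue absorbance at 620 nm. Reporter activity is stated as fold change over agonist-alone wells. Wells with IncuCyte confluency under 70% of agonist controls in both mask sets were counted as cytotoxic.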
# RAW-Dual [2] = assay: NF-kB SEAP reporter activity, fold change vs agonist alone; cytotoxicity flag (confluency mask): not cytotoxic; higher = enhanced NF-kB activity
# Outline: as §1
# RAW-Dual [3] = assay: NF-kB SEAP reporter activity, fold change vs agonist alone; cytotoxicity flag (confluency mask): cytotoxic (confluency <70% of control); higher = enhanced NF-kB activity
# Outline: as §1
# [4] = cytotoxicity flag (confluency mask): not cytotoxic, agonist: Imiquimod (TLR7) […]
# [5] = cytotoxicity flag (confluency mask): not cytotoxic, agonist: MPLA (TLR4) […]
# [6] = agonist: ODN 1826 (TLR9) 0.5 ug/mL
# [7] = agonist: Pam2CSK4 (TLR2/6) 0.1 ug/mL
# [8] = agonist: Pam3CSK4 (TLR2/1) 0.1 ug/mL
# [9] = cytotoxicity flag (confluency mask): cytotoxic (confluency <70% of control), agonist: Imiquimod (TLR7) […]
# [10] = cytotoxicity flag (confluency mask): cytotoxic (confluency <70% of control), agonist: MPLA (TLR4) […]
compound,measurement,setting,value
Cc1cn(C2CC(O)C(CO)O2)c(=O)[nH]c1=O (stereo not drawn),NF-kB SEAP reporter activity,RAW-Dual [1]; [4],0.952
same,NF-kB SEAP reporter activity,RAW-Dual [1]; [5],1.03
Cc1cn(C2CC(O)C(CO)O2)c(=O)[nH]c1=O (stereo not drawn) (library stock concentration (final ~1000-fold dilution): 10 mM),NF-kB SEAP reporter activity,RAW-Dual [2]; agonist: LPS (TLR4) 0.1 ug/mL,1.16
same,NF-kB SEAP reporter activity,RAW-Dual [2]; [6],1.03
same,NF-kB SEAP reporter activity,RAW-Dual [2]; [7],1.12
same,NF-kB SEAP reporter activity,RAW-Dual [2]; [8],1.11
COCCOc1ccc2c(c1)ncn2-c1ccc2cccc(N3CCC(N)CC3)c2n1,NF-kB SEAP reporter activity,RAW-Dual [1]; [9],2.77
same,NF-kB SEAP reporter activity,RAW-Dual [1]; [10],0.871
CC1(COc2ccc3c(c2)ncn3-c2ccc3cccc(N4CCC(N)CC4)c3n2)COC1,NF-kB SEAP reporter activity,RAW-Dual [1]; [9],2.9
same,NF-kB SEAP reporter activity,RAW-Dual [1]; [10],1.43
CC1(COc2ccc3c(c2)ncn3-c2ccc3cccc(N4CCC(N)CC4)c3n2)COC1 (library stock concentration (final ~1000-fold dilution): 10 mM),NF-kB SEAP reporter activity,RAW-Dual [3]; agonist: LPS (TLR4) 0.1 ug/mL,0.769
same,NF-kB SEAP reporter activity,RAW-Dual [3]; [6],1.59
same,NF-kB SEAP reporter activity,RAW-Dual [3]; [7],1.81
same,NF-kB SEAP reporter activity,RAW-Dual [3]; [8],1.6
COCCOc1ccc2c(c1)ncn2-c1ccc2cccc(N3CCC(N)CC3)c2n1 (library stock concentration (final ~1000-fold dilution): 10 mM),NF-kB SEAP reporter activity,RAW-Dual [3]; agonist: LPS (TLR4) 0.1 ug/mL,0.593
same,NF-kB SEAP reporter activity,RAW-Dual [3]; [6],0.758
same,NF-kB SEAP reporter activity,RAW-Dual [3]; [7],0.862
same,NF-kB SEAP reporter activity,RAW-Dual [3]; [8],1.32
OCc1ccccc1OC1OC(CO)C(O)C(O)C1O (stereo not drawn) (library stock concentration (final ~1000-fold dilution): 10 mM),NF-kB SEAP reporter activity,RAW-Dual [2]; agonist: LPS (TLR4) 0.1 ug/mL,0.986
same,NF-kB SEAP reporter activity,RAW-Dual [2]; [6],1.08
same,NF-kB SEAP reporter activity,RAW-Dual [2]; [7],1.11
same,NF-kB SEAP reporter activity,RAW-Dual [2]; [8],1.19
OCc1ccccc1OC1OC(CO)C(O)C(O)C1O (stereo not drawn),NF-kB SEAP reporter activity,RAW-Dual [1]; [4],0.917
same,NF-kB SEAP reporter activity,RAW-Dual [1]; [5],1.04
COc1cccc(-c2c(C)n(Cc3c(F)cccc3C(F)(F)F)c(=O)n(CC(NCCCC(=O)O)c3ccccc3)c2=O)c1F (stereo not drawn),NF-kB SEAP reporter activity,RAW-Dual [1]; [5],1.03
COc1cccc(-c2c(C)n(Cc3c(F)cccc3C(F)(F)F)c(=O)n(CC(NCCCC(=O)O)c3ccccc3)c2=O)c1F (stereo not drawn) (library stock concentration (final ~1000-fold dilution): 10 mM),NF-kB SEAP reporter activity,RAW-Dual [2]; agonist: LPS (TLR4) 0.1 ug/mL,1.32
same,NF-kB SEAP reporter activity,RAW-Dual [2]; [6],1.06
same,NF-kB SEAP reporter activity,RAW-Dual [2]; [7],0.866
same,NF-kB SEAP reporter activity,RAW-Dual [2]; [8],0.768
C=CC1(C)CC(OC(=O)CSCCN(CC)CC)C2(C)C(C)CCC3(CCC(=O)C32)C(C)C1O (stereo not drawn) (library stock concentration (final ~1000-fold dilution): 10 mM),NF-kB SEAP reporter activity,RAW-Dual [2]; agonist: LPS (TLR4) 0.1 ug/mL,1.56
same,NF-kB SEAP reporter activity,RAW-Dual [2]; [6],0.725
same,NF-kB SEAP reporter activity,RAW-Dual [2]; [7],1.11
same,NF-kB SEAP reporter activity,RAW-Dual [2]; [8],0.934
C=CC1(C)CC(OC(=O)CSCCN(CC)CC)C2(C)C(C)CCC3(CCC(=O)C32)C(C)C1O (stereo not drawn),NF-kB SEAP reporter activity,RAW-Dual [1]; [5],1.12
O=C1CCC(N2C(=O)c3ccccc3C2=O)C(=O)N1 (stereo not drawn),NF-kB SEAP reporter activity,RAW-Dual [1]; [4],0.926
same,NF-kB SEAP reporter activity,RAW-Dual [1]; [5],0.792
Cc1sc2c(c1C)C(c1ccc(Cl)cc1)=N[C@@H](CC(=O)NCCCCCCCCNC(=O)COc1cccc3c1C(=O)N(C1CCC(=O)NC1=O)C3=O)c1nnc(C)n1-2 (stereo partly drawn),NF-kB SEAP reporter activity,RAW-Dual [1]; [9],1.73
same,NF-kB SEAP reporter activity,RAW-Dual [1]; [10],2.44
Nc1cccc2c1C(=O)N(C1CCC(=O)NC1=O)C2=O (stereo not drawn) (library stock concentration (final ~1000-fold dilution): 10 mM),NF-kB SEAP reporter activity,RAW-Dual [2]; agonist: LPS (TLR4) 0.1 ug/mL,1.16
same,NF-kB SEAP reporter activity,RAW-Dual [2]; [6],1.17
same,NF-kB SEAP reporter activity,RAW-Dual [2]; [7],1.08
same,NF-kB SEAP reporter activity,RAW-Dual [2]; [8],1.35
Cc1sc2c(c1C)C(c1ccc(Cl)cc1)=NC(CC(=O)NCCCCNC(=O)COc1cccc3c1C(=O)N(C1CCC(=O)NC1=O)C3=O)c1nnc(C)n1-2 (stereo not drawn) (library stock concentration (final ~1000-fold dilution): 10 mM),NF-kB SEAP reporter activity,RAW-Dual [3]; agonist: LPS (TLR4) 0.1 ug/mL,7.56
same,NF-kB SEAP reporter activity,RAW-Dual [3]; [6],3.05
same,NF-kB SEAP reporter activity,RAW-Dual [3]; [7],1.99
same,NF-kB SEAP reporter activity,RAW-Dual [3]; [8],3.03
Nc1cccc2c1C(=O)N(C1CCC(=O)NC1=O)C2=O (stereo not drawn),NF-kB SEAP reporter activity,RAW-Dual [1]; [4],1.6
same,NF-kB SEAP reporter activity,RAW-Dual [1]; [5],1.07
Cc1sc2c(c1C)C(c1ccc(Cl)cc1)=N[C@@H](CC(=O)NCCCCCCCCNC(=O)COc1cccc3c1C(=O)N(C1CCC(=O)NC1=O)C3=O)c1nnc(C)n1-2 (stereo partly drawn) (library stock concentration (final ~1000-fold dilution): 10 mM),NF-kB SEAP reporter activity,RAW-Dual [3]; agonist: LPS (TLR4) 0.1 ug/mL,3.73
same,NF-kB SEAP reporter activity,RAW-Dual [3]; [6],1.84
same,NF-kB SEAP reporter activity,RAW-Dual [3]; [7],1.74
same,NF-kB SEAP reporter activity,RAW-Dual [3]; [8],3
Cc1sc2c(c1C)C(c1ccc(Cl)cc1)=NC(CC(=O)NCCCCNC(=O)COc1cccc3c1C(=O)N(C1CCC(=O)NC1=O)C3=O)c1nnc(C)n1-2 (stereo not drawn),NF-kB SEAP reporter activity,RAW-Dual [1]; [9],1.89
same,NF-kB SEAP reporter activity,RAW-Dual [1]; [10],2.59
O=C1CCC(N2C(=O)c3ccccc3C2=O)C(=O)N1 (stereo not drawn) (library stock concentration (final ~1000-fold dilution): 10 mM),NF-kB SEAP reporter activity,RAW-Dual [2]; agonist: LPS (TLR4) 0.1 ug/mL,1.22
same,NF-kB SEAP reporter activity,RAW-Dual [2]; [6],1.01
same,NF-kB SEAP reporter activity,RAW-Dual [2]; [7],0.95
same,NF-kB SEAP reporter activity,RAW-Dual [2]; [8],1.17
